Compound activity from PubChem BioAssay.
ALOX12 inh = Primary qHTS assay for inhibitors of human arachidonate 12S-lipoxygenase (ALOX12): Round 2. Polyunsaturated fatty acid lipoxygenase ALOX12 (Homo sapiens), P18054. purified 12hLO, xylenol orange hydroperoxide absorbance. Potency, µM (series often up to 108 µM), hits mostly inhibitors. hit rate 1.1% among 580,000
Target sequence (P18054 whole entry, looked up): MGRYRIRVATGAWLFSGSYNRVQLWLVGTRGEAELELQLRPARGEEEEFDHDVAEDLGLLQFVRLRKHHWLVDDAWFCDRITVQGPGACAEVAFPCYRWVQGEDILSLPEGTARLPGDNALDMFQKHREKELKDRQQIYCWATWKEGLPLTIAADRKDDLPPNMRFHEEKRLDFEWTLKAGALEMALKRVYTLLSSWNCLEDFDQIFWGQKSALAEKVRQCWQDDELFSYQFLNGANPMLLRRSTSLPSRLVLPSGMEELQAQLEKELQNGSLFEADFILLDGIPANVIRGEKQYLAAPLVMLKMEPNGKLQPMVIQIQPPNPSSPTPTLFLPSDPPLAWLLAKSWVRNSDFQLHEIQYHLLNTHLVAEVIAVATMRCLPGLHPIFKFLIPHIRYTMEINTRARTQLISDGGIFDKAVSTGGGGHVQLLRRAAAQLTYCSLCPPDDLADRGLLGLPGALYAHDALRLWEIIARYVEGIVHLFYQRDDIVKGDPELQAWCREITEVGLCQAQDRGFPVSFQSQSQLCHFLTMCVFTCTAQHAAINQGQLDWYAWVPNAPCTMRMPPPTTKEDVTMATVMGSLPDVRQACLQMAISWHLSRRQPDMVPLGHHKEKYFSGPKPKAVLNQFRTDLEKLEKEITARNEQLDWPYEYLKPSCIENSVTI
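Purified human 12hLO at 150 nM in 25 mM Hepes, 0.01% Triton X-100, pH 7.0, preincubated 15 min at room temperature with compound. Reaction started with 40 uM arachidonic acid, 30 min at room temperature. Hydroperoxide measured by Fe-xylenol orange, 573/405 nm absorbance ratio.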
HT1080 IDH1KD tx = qHTS for induction of synthetic lethality in tumor cells producing 2HG: qHTS for the HT-1080-IDH1KD cell line. hit rate 2% among 360,000. AID 686971, 2013. HT-1080 IDH1 knockdown viability, ATP luminescence, 48 h. Potency, µM (series often up to 46.1 µM), most hits filed as cytotoxic
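In this qHTS, HT-1080 cells depleted of IDH1 are exposed for 48 h at 37 °C to compound titrations. Toxicity is scored from CellTiter-Glo luminescence, with DMSO as full viability and medium alone as none.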
IL1B secr inh = qHTS for Inhibitors of Inflammasome Signaling: IL-1-beta AlphaLISA Primary Screen | THP-1 LPS/ATP IL-1B secretion, AlphaLISA, 16 h; hits give low values | activity change, % at 57.5 µM | hit rate 4.7% among 360,000 | AID 743279, 2014; in the data active means activity change below about -50%; inconclusive means mostly about -30% to -49%
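THP-1 cells pretreated 1 hr with compounds (up to 57.5 uM final), then stimulated with LPS (250 ng/mL final) plus ATP (1.25 mM final); secreted IL-1B measured by AlphaLISA after 16 hr, decreased signal indicating inhibition.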
HT1080-NT tox = qHTS for induction of synthetic lethality in tumor cells producing 2HG: qHTS for the HT-1080-NT fibrosarcoma cell line; HT-1080-NT fibrosarcoma viability, CellTiter-Glo ATP luminescence, 48 h; Potency, µM (series often up to 46.1 µM), usual class: cytotoxic; hit rate 1.6% among 360,000;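 further: NT is the 2HG producing partner of a matched IDH1 knockdown line; nearly all actives have a fitted effect of over 55% in size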
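Compounds were tested in concentration-response format on HT-1080-NT cells for 48 hours at 37 degrees C. Cell viability came from CellTiter-Glo luminescence; curves were classified by r2, response magnitude and activity.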
TDP1 cell CPT = qHTS for Inhibitors of human tyrosyl-DNA phosphodiesterase 1 (TDP1): qHTS in cells in presence of CPT. Potency, µM (titrated, usually from 46.2 µM), actives largely listed as inhibitors. chicken DT40 Tdp1-/-;hTDP1 cells + 20 nM CPT, ATP luminescence, 48 h. AID 686979, 2013. hit rate 12% among 420,000; further: nearly all actives have a fitted effect of over 55% in size
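Cell growth measured by CellTiter-Glo luminescence after a minimum 48 h, 37 C compound exposure with 20 nM CPT in Tdp1-knockout DT40 cells stably expressing hTDP1, seeded 400/well; qHTS titration format.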
TDP1 cell noCPT = qHTS for Inhibitors of human tyrosyl-DNA phosphodiesterase 1 (TDP1): qHTS in cells in absence of CPT; DT40 Tdp1-/- hTDP1 cells, no CPT, ATP luminescence, 48 h; Potency, µM (top dose mostly 46.2 µM), actives largely listed as inhibitors; hit rate 15% among 420,000; further: nearly all actives have a fitted effect of over 55% in size
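A cellular qHTS used chicken DT40 cells lacking endogenous Tdp1 but carrying stably transfected human TDP1. Compounds were applied without camptothecin, and cell growth kinetics were judged by ATP-dependent luminescence after ≥48 hr.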
A number is an active result; n = inactive; u = inconclusive; x = not tested or not shown; [ ] = dose if it differs, or a comment. Many of the other results were omitted from the sample, so hits are more common in it than they were. Unless noted, the call rests on the fitted dose curve; in most records, active means well fitted curve in the direction sought with a large enough effect; inconclusive means small, poorly fitted or top-dose-only effect, or another doubt; inactive means no such curve, though single readings can be large; an effect the other way counts as inactive or inconclusive.

SMILES	ALOX12 inh	HT1080 IDH1KD tx	IL1B secr inh	HT1080-NT tox	TDP1 cell CPT	TDP1 cell noCPT
CC1CCN(Cc2nc(N)c3ccccc3n2)CC1	n	x	x	x	x	x
CCc1cccc(NC(=O)CN(C)Cc2ccc(C(F)(F)F)cc2)c1	n	x	x	x	x	x
O=C1Nc2c(Br)cccc2C1=O	u	n	n	n	8.2µM	12µM
CN1CCc2c(sc3nc(SCC(N)=O)n(-c4ccccc4)c(=O)c23)C1	n	n	n	n	n	n
Cc1ccc(C)c(NS(=O)(=O)c2cc(C(=O)Nc3ccccc3-c3ccccc3)ccc2C)c1	n	u	u	u	u	u
Cc1cc(C)cc(C(=O)N2[C@@H]3CC[C@H]2CC(NC(=O)c2cnc(C)cn2)C3)c1 (stereo partly drawn)	n	x	x	x	x	x
N/C(=N\OC(=O)c1ccc(=O)n(Cc2ccccc2)c1)c1ccccn1	n	n	n	n	u	u
CCCCc1nc2sc3c(c2c(=O)[nH]1)CC(C)(C)OC3	n	n	n	n	n	n
O=[S+]([O-])(NCC1CN(Cc2ccc(O)cc2)CC12CN(c1ccccc1)C2)c1ccccc1 (stereo not drawn)	n	x	x	x	x	x
CCCc1ccc(C(=O)O/N=C(\N)c2ccccn2)cc1	n	u	-58	u	u	n
O=C(N/N=C/c1c[nH]c2ccccc12)c1ccc2c(c1)OCCO2	n	21µM	x	u	u	16µM
COc1cc2c(cc1OC)C(c1ccc(-c3cc(Cl)ccc3Cl)o1)=NCC2	x	n	-93	n	2.6µM	1.6µM
COc1ccc(-c2ocnc2C(=O)Nc2ccccc2C)cc1OC	n	x	x	x	x	x
Cn1cccc1C(=O)C(=O)Nc1cc(Cl)cc(Cl)c1	n	u	n	u	16µM	15µM
O=C(c1ccccc1)c1nn(-c2ccccc2)c(=O)cc1C(F)(F)F	n	u	-88	u	n	u
CCN(CC)S(=O)(=O)c1ccc(C)c(NC(=O)Cc2ccccc2F)c1	n	x	x	x	x	x
O=C(c1cc(-c2ccccc2)on1)N(Cc1ccccc1)Cc1ccco1	n	x	x	x	x	x
Cc1cc(C)nc(Nc2cccc(Cl)c2)n1	n	n	n	n	n	n
COc1ccc(-n2c(NC(=O)c3ccco3)c(C#N)c3nc4ccccc4nc32)cc1	n	n	n	n	16.4µM	23.1µM
O=C(Nc1ccc(Cl)c(Cl)c1)Nc1ccc(Br)cc1F	u	16µM	u	u	5.8µM	12µM
CCCn1c(C)cnc1CC1CCN(C(=O)c2cnc(C)cn2)CC1	n	x	x	x	x	x
Cc1c(-c2ccccc2)oc2c(C(=O)OCC(=O)NCC3CCCCC3)cccc2c1=O	n	x	x	x	x	x
O=C1CCSc2ccc(Cl)cc2N1Cc1ccc(Cl)cc1	n	n[9.24 µM]	u	n	u	29.1µM
Cc1cnc(C(=O)N2CCC(C(=O)N3CCCCCCNC(=O)CC3)CC2)cn1	n	x	x	x	x	x
Cc1cccc(OCC2Cn3c(nc4c3c(=O)[nH]c(=O)n4C)O2)c1 (stereo not drawn)	n	n	n	n	u	10.3µM
SMILES	ALOX12 inh	HT1080 IDH1KD tx	IL1B secr inh	HT1080-NT tox	TDP1 cell CPT	TDP1 cell noCPT
COc1ccc(Cc2nnc(SCC(=O)Nc3c(C)cccc3C)[nH]c2=O)cc1	u	n	n	n	u	9.2µM
COc1cccc(CNc2nc(Cl)nc3nc[nH]c23)c1	x	x	x	x	16µM	7.9µM
COc1ccc(/C(C)=N/NC(=O)CNC(=O)CCc2ccccc2)c(OC)c1	n	u	n	u	u	18.4µM
CC(=O)N1c2ccc(S(=O)(=O)NCCC(=O)N3CCC(C)CC3)cc2CC1C (stereo not drawn)	n	n	n	n	u	n
Cn1c(NC(=O)c2cc(Cl)ccc2Cl)cc(=O)n(C)c1=O	n	n	n	n	n	n
c1ccc2c(N3CCCCC3)ncnc2c1	n	n	n	n	u	21µM
O=C(CCS(=O)(=O)c1ccccc1)Nc1nc(-c2ccccn2)cs1	n	n	n	n	18.4µM	13µM
Cc1ccsc1C(=O)OC(C)C(=O)Nc1ccc(Cl)cn1 (stereo not drawn)	n	n	n	n	u	26µM
COc1ccc2[nH]cc(CCNc3ncncc3-c3ccoc3)c2c1	n	x	x	x	4.6µM	7.3µM
C=CCSc1nnc(NC(=O)CSc2nc3ccccc3o2)s1	n	n	n	n	23.1µM	u
Cc1ccc(C)c(OCCC(=O)N2CCN(S(=O)(=O)c3cccs3)CC2)c1	n	x	x	x	x	x
CCCCC(CC)CNC(=O)CCCc1nnc2n(CCC)c(=O)c3sccc3n12 (stereo not drawn)	n	x	x	x	21µM	23µM
COc1ccc(CN(C)Cc2cc(=O)n3[nH]c(-c4cccc(C)c4)cc3n2)cc1	n	x	x	x	x	x
O=C(N/N=C/c1ccc([N+](=O)[O-])cc1)c1ccc(COc2ccccc2-c2ccccc2)cc1	n	n	n	n	u	13µM
CC(NC(=O)c1ccc(-c2ccc(F)cc2)o1)C12CC3CC(CC(C3)C1)C2 (stereo not drawn)	n	x	x	x	x	x
CCC1Oc2ccc(C)cc2N(CC(=O)NCc2ccccc2OC)C1=O (stereo not drawn)	n	n	n	n	n	n
Cc1ccccc1-n1nnnc1Sc1nnnn1-c1ccccc1	n	15µM	-116	u	12µM	8.2µM
CCCCn1cnc2c(=O)[nH]c(N)nc21	x	x	x	x	n	n
O=C(N/N=C/c1ccco1)c1ccccc1OCc1ccc(Br)cc1	n	n	n	n	20.6µM	23.1µM
